Measured values reported in PubChem BioAssay (Tox21).
Values joined by “and” are separate entries in the source; they are usually repeats but may differ in a detail not shown here. Equal entries are not always repeated. Results filed as inconclusive are left out. Where a call stands in place of a potency, no number is given. More than one record can exist for a structure, and the calls need not agree. Active and inactive are the calls of the source. Unless noted, calls follow the shape of the full dose curve.

Legend:
[1] = Nuclear factor erythroid 2-related factor 2/antioxidant responsive element (Nrf2/ARE) small molecule agonists: qHTS cell viability counter screen in human keratinocytes (AID 1919968; active = well fitted curve in the direction sought with a large enough effect in the repeat runs; an effect the other way counts as inactive or inconclusive; also: nearly all actives have a fitted effect of over 55% in size; also: potency is read from the fitted curve at half-maximal effect)
How it was run: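 Cells of the KeratinoSens line were plated at 1,500 per well and left for 5 h before compound transfer from DMSO stocks. After a 23 h incubation (37 C, 5% CO2), CellTiter-Fluor was added. Signal was taken as fluorescence intensity 1 h later.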

[2] = Nuclear factor erythroid 2-related factor 2/antioxidant responsive element (Nrf2/ARE) small molecule agonists: luciferase reporter gene qHTS assay in human keratinocytes (AID 1919969); also: nearly all actives have a fitted effect of over 35% in size
[3] = target: Gonadotropin-releasing hormone receptor (Homo sapiens) (UniProt P30968); assay: Human gonadotropin-releasing hormone receptor (GnRHR) small molecule agonists, calcium flux assay in GnRHR-HEK293 cells (AID 1920063); also: nearly all actives have a fitted effect of over 35% in size
Gonadotropin-releasing hormone receptor (Homo sapiens), sequence (P30968 whole entry, looked up): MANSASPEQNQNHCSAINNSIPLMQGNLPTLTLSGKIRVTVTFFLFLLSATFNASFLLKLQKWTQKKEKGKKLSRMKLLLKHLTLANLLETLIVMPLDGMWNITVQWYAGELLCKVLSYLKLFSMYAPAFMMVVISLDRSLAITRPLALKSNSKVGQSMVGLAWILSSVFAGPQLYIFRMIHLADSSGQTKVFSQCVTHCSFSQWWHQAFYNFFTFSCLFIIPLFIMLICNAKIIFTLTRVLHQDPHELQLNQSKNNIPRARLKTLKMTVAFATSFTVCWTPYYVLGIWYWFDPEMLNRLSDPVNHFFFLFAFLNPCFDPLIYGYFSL
How it was run: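 Compounds dissolved in DMSO are pin-transferred onto dye-loaded GnRHR-HEK293 cells, which were seeded 18 h before at 37 C/5% CO2. Calcium signal is read as fluorescence intensity at 1 s intervals for 3 min.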

[4] = target: KiSS-1 receptor (Homo sapiens) (UniProt Q969F8); assay: Human kisspeptin (KISS1R) small molecule agonists, calcium flux assay in KISS1R-HEK293 cells (AID 1920064; active = well fitted curve in the direction sought with a large enough effect in the repeat runs; an effect the other way counts as inactive or inconclusive)
KiSS-1 receptor (Homo sapiens), sequence (Q969F8 whole entry, looked up): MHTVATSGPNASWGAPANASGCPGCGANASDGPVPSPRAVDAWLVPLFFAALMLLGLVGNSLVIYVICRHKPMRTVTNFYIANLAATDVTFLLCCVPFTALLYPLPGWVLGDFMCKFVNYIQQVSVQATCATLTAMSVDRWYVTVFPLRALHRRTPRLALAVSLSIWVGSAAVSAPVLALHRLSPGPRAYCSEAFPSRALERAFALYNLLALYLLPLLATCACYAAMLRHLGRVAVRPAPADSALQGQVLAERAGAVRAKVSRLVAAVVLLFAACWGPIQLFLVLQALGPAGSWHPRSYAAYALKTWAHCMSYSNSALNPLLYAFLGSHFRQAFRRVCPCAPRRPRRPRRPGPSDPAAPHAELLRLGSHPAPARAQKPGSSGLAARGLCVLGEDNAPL
How it was run: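 Cell line: HEK293, stable human KISS1R. Dye loading 1 h at 37 C after 18 h culture. Read: kinetic fluorescence, 480/540 nm, 3 min at 1 s intervals.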

[5] = p53 small molecule agonists, cell-based qHTS assay with rat liver microsomes (AID 1963578)
How it was run: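 With rat liver microsomes and NADPH present (0.5 mg/mL final each), p53RE-bla cells are treated with compound for 16 h at 37 C. LiveBLAzer detection mixture is then applied for 2 h at room temperature in the dark.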

[6] = p53 small molecule agonists, cell-based qHTS assay with human liver microsomes: qHTS cell viability counter screen (AID 1963579); also: nearly all actives have a fitted effect of over 45% in size
How it was run: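 In this multiplexed counter screen, the reporter plates were subsequently treated with CellTiter-Glo so that cell viability, reflected by luminescence, could be recorded for p53RE-bla cells dosed 16 h with compounds under microsomal activation (HLM and NADPH).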

[7] = p53 small molecule agonists, cell-based qHTS assay with rat liver microsomes: qHTS cell viability counter screen (AID 1963580); also: nearly all actives have a fitted effect of over 45% in size
How it was run: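 Counter screen for cytotoxicity under metabolic activation: rat liver microsomes and NADPH, 0.5 mg/mL final each, added with compounds to p53RE-bla HCT-116 cells; 16 h at 37 C, then ATP luminescence read.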

[8] = p53 small molecule agonists, cell-based qHTS assay: qHTS cell viability counter screen (AID 1963581); also: nearly all actives have a fitted effect of over 45% in size
How it was run: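 ATP content measured by luminescence in HCT-116 p53RE-bla cells treated 16 h at 37 C, same wells as the reporter screen.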

[9] = p53 small molecule agonists, cell-based qHTS assay (AID 1963582; active = well fitted activation curve with a large enough effect in the signal ratio in the repeat runs, not every such curve was filed as active; the % refers to the signal ratio)
How it was run: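 16 h compound exposure (37 C) of p53 response element–bla cells, preceded by 5 h recovery at 37 C/5% CO2; read-out via LiveBLAzer B/G FRET substrate, 2 h RT, fluorescence intensity.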

[10] = target: 5-hydroxytryptamine receptor 2A (Homo sapiens) (UniProt P28223); assay: 5-hydroxytryptamine receptor 2A (HTR2A) small molecule antagonists, cell-based qHTS assay (AID 1963586); also: nearly all actives have a fitted effect of over 45% in size; also: potency is read from the fitted curve at half-maximal effect
5-hydroxytryptamine receptor 2A (Homo sapiens), sequence (P28223 whole entry, looked up): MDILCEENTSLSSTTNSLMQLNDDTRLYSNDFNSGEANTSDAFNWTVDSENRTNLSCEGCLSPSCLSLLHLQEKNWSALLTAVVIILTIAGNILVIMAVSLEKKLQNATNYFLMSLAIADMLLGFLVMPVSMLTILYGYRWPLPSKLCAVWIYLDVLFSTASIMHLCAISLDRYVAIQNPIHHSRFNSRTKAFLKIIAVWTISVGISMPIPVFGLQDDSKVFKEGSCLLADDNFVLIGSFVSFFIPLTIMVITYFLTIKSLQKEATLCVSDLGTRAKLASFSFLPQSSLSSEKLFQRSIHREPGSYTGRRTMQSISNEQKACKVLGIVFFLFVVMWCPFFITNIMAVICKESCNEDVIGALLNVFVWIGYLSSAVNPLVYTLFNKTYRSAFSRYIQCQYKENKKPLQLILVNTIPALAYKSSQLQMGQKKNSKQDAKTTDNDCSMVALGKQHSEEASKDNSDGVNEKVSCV
How it was run: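 CHO cells stably expressing human HTR2A were plated for 18 h at 37 C, then loaded with calcium dye for 1 h. Compounds were preincubated 5 min at room temperature before DOI (4 nM solution) was added. Kinetic fluorescence was read for 3 min.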

[11] = target: 5-hydroxytryptamine receptor 2A (Homo sapiens) (UniProt P28223); assay: 5-hydroxytryptamine receptor 2A (HTR2A) small molecule agonists, cell-based qHTS assay (AID 1963587); also: nearly all actives have a fitted effect of over 30% in size; also: potency is read from the fitted curve at half-maximal effect
How it was run: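 HTR2A-CHO cells, plated 18 h at 37 C/5% CO2, dye-loaded 1 h at 37 C; compounds in DMSO added by pin tool (agonist mode). Intracellular calcium flux read as kinetic fluorescence on FDSS over 2 min at 1 s intervals.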

[12] = target: Muscarinic acetylcholine receptor M1 (Homo sapiens) (UniProt P11229); assay: Cholinergic receptor muscarinic 1 (CHRM1) small molecule antagonists, cell-based qHTS assay (AID 1963588); also: nearly all actives have a fitted effect of over 40% in size; also: potency is read from the fitted curve at half-maximal effect
Muscarinic acetylcholine receptor M1 (Homo sapiens), sequence (P11229 whole entry, looked up): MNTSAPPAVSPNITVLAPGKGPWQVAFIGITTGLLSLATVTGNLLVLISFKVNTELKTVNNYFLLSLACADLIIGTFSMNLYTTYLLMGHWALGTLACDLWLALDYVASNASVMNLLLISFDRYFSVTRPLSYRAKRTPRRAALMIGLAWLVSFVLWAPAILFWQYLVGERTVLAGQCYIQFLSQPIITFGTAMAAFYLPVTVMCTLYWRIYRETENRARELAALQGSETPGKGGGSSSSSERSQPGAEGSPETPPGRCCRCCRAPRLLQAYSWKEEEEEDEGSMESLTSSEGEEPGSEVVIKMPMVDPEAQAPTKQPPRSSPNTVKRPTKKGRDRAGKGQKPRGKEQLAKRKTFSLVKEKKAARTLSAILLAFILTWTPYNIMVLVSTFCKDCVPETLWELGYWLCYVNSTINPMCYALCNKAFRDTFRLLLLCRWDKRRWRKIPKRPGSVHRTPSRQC
How it was run: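 Compounds were tested at 15 concentrations in three independent runs. Dye-loaded CHRM1-CHO cells were exposed 5 min at room temperature before stimulation by acetylcholine added at 50nM. Intracellular calcium was read kinetically on FDSS for 3 min.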

[13] = target: Muscarinic acetylcholine receptor M1 (Homo sapiens) (UniProt P11229); assay: Cholinergic receptor muscarinic 1 (CHRM1) small molecule agonists, cell-based qHTS assay (AID 1963589); also: nearly all actives have a fitted effect of over 35% in size
How it was run: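 Homogeneous fluorescence calcium flux, agonist mode. Human M1-expressing CHO cells; compound dosed at 15 concentrations, three independent runs; signal sampled every 1 sec.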

[14] = cAMP Responsive Elements (CRE) small molecule agonists, cell-based qHTS assay (AID 1963590)
How it was run: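 HEK 293T cells stably bearing CRE-bla were plated at 2,000 cells per well and rested 18 h. Compounds, positive controls or DMSO were added for 3 h at 37 C. LiveBLAzer B/G substrate was then loaded for 2 h at room temperature.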

[15] = target: Beta-2 adrenergic receptor (Homo sapiens) (UniProt P07550); assay: Adrenergic beta2 receptor (ADRB2) small molecule antagonists, cell-based qHTS assay (AID 1963592); also: series mostly up to about 92 µM; nearly all actives have a fitted effect of over 50% in size
Beta-2 adrenergic receptor (Homo sapiens), sequence (P07550 whole entry, looked up): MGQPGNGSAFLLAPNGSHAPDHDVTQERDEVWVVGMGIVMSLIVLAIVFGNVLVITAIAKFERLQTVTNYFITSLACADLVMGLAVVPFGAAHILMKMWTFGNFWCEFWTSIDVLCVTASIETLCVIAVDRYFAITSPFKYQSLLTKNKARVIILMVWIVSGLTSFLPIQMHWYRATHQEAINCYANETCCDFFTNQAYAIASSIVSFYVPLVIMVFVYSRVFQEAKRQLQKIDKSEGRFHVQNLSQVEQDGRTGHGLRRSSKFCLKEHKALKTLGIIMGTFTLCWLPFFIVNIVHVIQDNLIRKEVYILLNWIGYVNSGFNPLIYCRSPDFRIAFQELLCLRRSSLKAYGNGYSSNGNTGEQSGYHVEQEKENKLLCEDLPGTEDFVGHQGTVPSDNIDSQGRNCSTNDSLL
How it was run: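 Assay format: CHO-ADRB2 cells, 18-20hr seeding at 37C/5% CO2, then compound plus 1nM isoproterenol agonist mix for 0.5hr RT. Homogeneous time-resolved fluorescence cAMP detection after 1hr, expressed as 665/615 nm ratio.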

[16] = target: D(2) dopamine receptor (Homo sapiens) (UniProt P14416); assay: Dopamine D2 receptor (DRD2) small molecule agonists, cell-based qHTS assay (AID 1963594); also: nearly all actives have a fitted effect of over 35% in size
D(2) dopamine receptor (Homo sapiens), sequence (P14416 whole entry, looked up): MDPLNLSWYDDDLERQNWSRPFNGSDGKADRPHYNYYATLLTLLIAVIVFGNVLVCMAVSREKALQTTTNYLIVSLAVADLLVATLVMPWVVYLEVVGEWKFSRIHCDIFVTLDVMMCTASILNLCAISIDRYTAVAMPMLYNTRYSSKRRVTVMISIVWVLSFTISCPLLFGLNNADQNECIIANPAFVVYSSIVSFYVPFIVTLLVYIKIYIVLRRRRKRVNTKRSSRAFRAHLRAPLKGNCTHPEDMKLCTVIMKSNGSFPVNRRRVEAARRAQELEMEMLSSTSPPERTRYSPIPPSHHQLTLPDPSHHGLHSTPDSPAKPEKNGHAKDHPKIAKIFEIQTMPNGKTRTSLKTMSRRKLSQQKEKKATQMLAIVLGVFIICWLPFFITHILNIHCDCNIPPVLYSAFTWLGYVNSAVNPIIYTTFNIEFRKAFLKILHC
How it was run: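 HEK293 cells stably expressing DRD2 were cultured 24 h at 37 C, then given Ro20-1724 (0.1 mM final) and compounds for 10 min at room temperature. NKH477 (200nM) was then added for 30 min. cAMP was read by HTRF.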

[17] = target: D(2) dopamine receptor (Homo sapiens) (UniProt P14416); assay: Dopamine D2 receptor (DRD2) small molecule antagonists, cell-based qHTS assay (AID 1963595; active = well fitted inhibition curve with a large enough effect in the signal ratio in the repeat runs, with a control signal flat; the % refers to the signal ratio)
How it was run: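 Cells were plated and grown for 24 h at 37 °C. Ro20-1724 (0.1 mM final) went in first, then compound for 10 min. NKH477 (200 nM) with quinpirole (12 nM) followed for 30 min at RT, then HTRF detection reagents for 1 h.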

[18] = G protein-coupled receptor (GPCR) small molecule agonists, calcium flux assay: HEK293 wild type cell line counter screen (AID 1920065)
How it was run: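 Tox21 10K compounds, 15 concentrations each in triplicate, pin-transferred in DMSO onto dye-loaded cells; kinetic read at 480/540 nm for 3 min, 1 s intervals.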

[19] = cAMP Responsive Elements (CRE) small molecule antagonists, cell-based qHTS assay (AID 1963591; active = well fitted inhibition curve with a large enough effect in the signal ratio in the repeat runs, not every such curve was filed as active; the % refers to the signal ratio)
How it was run: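 First, CRE-bla HEK293T cells settled 18 h at 37 C. Next, compound and 0.25 uM final NKH477 were applied for 3 h. Last, LiveBLAzer B/G substrate was loaded for 2 h at room temperature.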

[20] = target: Beta-2 adrenergic receptor (Homo sapiens) (UniProt P07550); assay: Adrenergic beta2 receptor (ADRB2) small molecule agonists, cell-based qHTS assay (AID 1963593);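 also: CHO cells stably overexpressing human ADRB2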
How it was run: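 CHO cells stably over-expressing ADRB2 were plated overnight at 37C, then dosed with compounds plus a stimulation mix containing 100uM IBMX and 25uM Ro-20-1724 for 0.5hr at room temperature. cAMP was measured by HTRF competition, 1hr.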

SMILES | Potency [1] | Potency [2] | Potency [3] | Potency [4] | Potency [5] | Potency [6] | Potency [7] | Potency [8] | Potency [9] | Potency [10] | Potency [11] | Potency [12] | Potency [13] | Potency [14] | Potency [15] | Potency [16] | Potency [17] | Potency [18] | Potency [19] | Potency [20]
Nc1nc2ccccc2[nH]1 | inactive | inactive | inactive | inactive | inactive | inactive | inactive | inactive | inactive | inactive | inactive | inactive | inactive | inactive | inactive | inactive | inactive | – | – | –
NC(=O)N1c2ccccc2C=Cc2ccccc21 | inactive | inactive | inactive | inactive | – | inactive | inactive | – | – | – | – | – | – | inactive | inactive | inactive | inactive | inactive | inactive | –
O=C(O)/C=C\C(=O)O | inactive | inactive | inactive | inactive | – | – | – | – | – | – | inactive | inactive | inactive | inactive | inactive | inactive | inactive | inactive | inactive | inactive
CCn1cc(C(=O)O)c(=O)c2ccc(C)nc21 | inactive | inactive | inactive | inactive | – | – | – | inactive | – | inactive and 3.34 µM (active) | inactive | inactive | inactive | – | inactive | inactive | inactive | inactive | – | inactive
Nc1nc(=S)c2[nH]cnc2[nH]1 | 66.8 µM (active) and inactive | inactive | inactive | inactive | – | inactive | inactive | – | – | – | – | – | – | inactive | inactive | inactive | inactive | inactive | inactive | inactive
O=C1NC(=O)C(c2ccccc2)(c2ccccc2)N1 | inactive | inactive | inactive | inactive | – | inactive | inactive | inactive | – | – | – | – | – | inactive | inactive | inactive | inactive | inactive | inactive | inactive
Cc1ccc(S(=O)(=O)NC(=O)NN2CCCCCC2)cc1 | inactive | inactive | inactive | inactive | – | inactive | inactive | inactive | – | – | – | – | – | inactive | inactive | inactive | inactive | inactive | inactive | inactive
Nc1nc2ncc(CNc3ccc(C(=O)N[C@@H](CCC(=O)O)C(=O)O)cc3)nc2c(=O)[nH]1 | inactive | inactive | inactive | inactive | inactive | inactive | inactive | inactive | inactive | inactive | inactive | inactive | – | inactive | inactive | inactive | inactive | – | inactive | inactive
CC(=O)CCC(=O)O | inactive | inactive | inactive | inactive | – | inactive | inactive | – | – | inactive | inactive | inactive | inactive | inactive | inactive | inactive | inactive | inactive | inactive | inactive
ClC/C=C/CCl | inactive | inactive | inactive | inactive | inactive | inactive | inactive | inactive | inactive | inactive | inactive | inactive | inactive | inactive | inactive | inactive | inactive | – | inactive | inactive
C[C@H]1C[C@@H]2[C@H]([C@@H](O)C[C@@]3(C)[C@H]2CC[C@]3(O)C(=O)CO)[C@@]2(C)C=CC(=O)C=C12 | inactive | inactive | inactive | inactive | inactive | inactive | inactive | inactive | inactive | – | – | – | – | inactive | inactive | inactive | inactive | – | – | inactive
NC1CCCCC1 | inactive | inactive | inactive | inactive | – | inactive | – | inactive | – | inactive | 1.96 µM (active) and inactive | inactive and 4.7 nM (active) | inactive | inactive | inactive | inactive | inactive | inactive | – | inactive
CCN(CC)C(=O)c1cccc(C)c1 | inactive | inactive | inactive | inactive | – | inactive | – | inactive | – | inactive | inactive | inactive | inactive | inactive | inactive | inactive | – | inactive | inactive | inactive
CC(C)C(=O)Nc1ccc([N+](=O)[O-])c(C(F)(F)F)c1 | inactive | inactive | inactive | inactive | – | inactive | inactive | inactive | – | – | – | – | – | – | inactive | – | inactive | inactive | – | inactive
Cc1c(N(C)CS(=O)(=O)O)c(=O)n(-c2ccccc2)n1C | inactive | inactive | inactive | inactive | inactive | inactive | inactive | inactive | inactive | – | – | – | – | inactive | inactive | inactive | inactive | – | inactive | –
COc1ccc(CN(CCN(C)C)c2ccccn2)cc1 | inactive | inactive | inactive | inactive | – | – | inactive | inactive | – | – | – | – | – | inactive | inactive | inactive | inactive | inactive | inactive | inactive
O=c1[nH]cnc2c1ncn2[C@H]1CC[C@@H](CO)O1 | inactive | inactive | inactive | inactive | – | inactive | inactive | inactive | – | – | – | – | – | inactive | inactive | inactive | inactive | inactive | inactive | inactive
Cc1cccc(O)c1C | inactive | inactive | inactive | inactive | inactive | inactive | inactive | inactive | inactive | inactive | inactive | inactive | inactive | inactive | inactive | inactive | inactive | – | inactive | inactive
